Measurements from PubChem BioAssay (NCATS).
Results filed as inconclusive are left out. Activity calls are given as the source filed them. Unless noted, calls follow the shape of the dose curve; as a rule, active = well fitted curve in the direction sought with a large enough effect; inconclusive = small, poorly fitted or top-dose-only effect, or another doubt; inactive = no such curve, though single readings can be large; an effect the other way counts as inactive or inconclusive.

Experiments:
[1] = target: Peptidyl-prolyl cis-trans isomerase NIMA-interacting 1 (Homo sapiens) (UniProt Q13526); experiment: qHTS Validation Assay to Find Inhibitors of Pin1 (AID 504536; active = well fitted inhibition curve with a large enough effect in the polarisation, with a control signal flat, not every such curve was filed as active; the % refers to the polarisation; also: potency is read from the fitted curve at half-maximal effect)
Chain of Peptidyl-prolyl cis-trans isomerase NIMA-interacting 1 (Homo sapiens) (Q13526 whole entry, looked up): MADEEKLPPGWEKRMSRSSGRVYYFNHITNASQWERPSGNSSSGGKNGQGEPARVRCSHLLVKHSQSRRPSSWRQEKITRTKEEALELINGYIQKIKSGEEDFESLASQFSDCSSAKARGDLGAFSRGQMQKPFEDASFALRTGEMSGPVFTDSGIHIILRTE
Summary of the method: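 Fluorescence polarization competition: compounds (titration) displace HiFluor-488-labeled Pin1-1b peptide from Pin1 (0.3 uM final) in pH 7.5 HEPES buffer with DTT, 10 min at room temperature; %Activity normalized to no-enzyme wells, curves fitted.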

[2] = target: Phosphoglycerate kinase, glycosomal (Trypanosoma brucei brucei) (UniProt P07378); experiment: qHTS Validation Assay to Find Inhibitors of Phosphoglycerate Kinase (AID 504547); also: potency is read from the fitted curve at half-maximal effect
Chain of Phosphoglycerate kinase, glycosomal (Trypanosoma brucei brucei) (P07378 whole entry, looked up): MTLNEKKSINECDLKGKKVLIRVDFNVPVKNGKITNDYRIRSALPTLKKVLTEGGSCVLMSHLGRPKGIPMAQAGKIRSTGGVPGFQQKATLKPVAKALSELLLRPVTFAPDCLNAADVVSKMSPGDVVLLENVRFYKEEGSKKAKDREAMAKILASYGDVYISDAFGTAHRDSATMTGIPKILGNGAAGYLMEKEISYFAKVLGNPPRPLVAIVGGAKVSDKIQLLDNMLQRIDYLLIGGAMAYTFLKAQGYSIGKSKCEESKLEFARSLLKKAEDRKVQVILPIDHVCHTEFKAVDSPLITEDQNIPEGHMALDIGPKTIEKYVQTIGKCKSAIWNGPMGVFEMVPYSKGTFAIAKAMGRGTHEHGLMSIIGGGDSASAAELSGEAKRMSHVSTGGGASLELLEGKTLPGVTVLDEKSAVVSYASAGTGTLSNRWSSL
Summary of the method: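 Luminescence end-point (Kinase-Glo Plus, 10 min) after a 60 min room-temperature coupled reaction. GAPDH at 100nM final supplies 1,3-BPG to PGK. Buffer: 100mM TEA pH 7.6, 5mM MgCl2, 0.01% Tween-20. Wells lacking PGK served as controls.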

[3] = target: phosphoglycerate mutase (Leishmania major) (UniProt Q4Q090); experiment: qHTS Validation Assay to Find Inhibitors of Phosphoglycerate Mutase (AID 504548); conditions: Potency: inhibition qHTS;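 also: end-point luminescence from Kinase-GloPlus after the PGAM reaction; series mostly up to about 58 µM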
Chain of phosphoglycerate mutase (Leishmania major) (Q4Q090 1-553): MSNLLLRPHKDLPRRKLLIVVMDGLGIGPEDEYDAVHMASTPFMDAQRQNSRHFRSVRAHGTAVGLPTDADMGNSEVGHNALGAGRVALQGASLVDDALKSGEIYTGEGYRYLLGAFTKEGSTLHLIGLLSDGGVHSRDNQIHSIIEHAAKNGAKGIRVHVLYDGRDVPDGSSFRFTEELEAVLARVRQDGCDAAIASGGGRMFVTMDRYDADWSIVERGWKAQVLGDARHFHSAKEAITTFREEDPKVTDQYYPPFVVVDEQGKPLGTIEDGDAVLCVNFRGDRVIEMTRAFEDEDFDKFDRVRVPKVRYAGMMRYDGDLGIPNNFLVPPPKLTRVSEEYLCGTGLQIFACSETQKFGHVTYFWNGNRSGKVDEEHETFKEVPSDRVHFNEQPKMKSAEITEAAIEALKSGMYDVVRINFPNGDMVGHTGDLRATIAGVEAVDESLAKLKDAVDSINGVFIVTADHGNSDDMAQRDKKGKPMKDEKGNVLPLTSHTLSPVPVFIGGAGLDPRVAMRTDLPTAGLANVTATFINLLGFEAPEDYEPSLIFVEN
Summary of the method: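 Inhibition of L. major PGAM was assessed by Kinase-GloPlus luminescence following a 45-minute room-temperature reaction with enzyme at 1.25nM final.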

[4] = Inducers of the Endoplasmic Reticulum Stress Response (ERSR) in human glioma: Validation (AID 504836)
Summary of the method: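 ERSR induction read as luciferase luminescence (Bright-Glo, 10 min at room temperature) in stably transfected human U87-MG glioma cells exposed to compounds for 16 h, using GRP78 as sensor.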

[5] = target: Ubiquitin carboxyl-terminal hydrolase 1 (Homo sapiens) (UniProt O94782); experiment: Inhibitors of USP1/UAF1: Pilot qHTS (AID 504865); also: nearly all actives have a fitted effect of over 35% in size; also: potency is read from the fitted curve at half-maximal effect
Chain of Ubiquitin carboxyl-terminal hydrolase 1 (Homo sapiens) (O94782 whole entry, looked up): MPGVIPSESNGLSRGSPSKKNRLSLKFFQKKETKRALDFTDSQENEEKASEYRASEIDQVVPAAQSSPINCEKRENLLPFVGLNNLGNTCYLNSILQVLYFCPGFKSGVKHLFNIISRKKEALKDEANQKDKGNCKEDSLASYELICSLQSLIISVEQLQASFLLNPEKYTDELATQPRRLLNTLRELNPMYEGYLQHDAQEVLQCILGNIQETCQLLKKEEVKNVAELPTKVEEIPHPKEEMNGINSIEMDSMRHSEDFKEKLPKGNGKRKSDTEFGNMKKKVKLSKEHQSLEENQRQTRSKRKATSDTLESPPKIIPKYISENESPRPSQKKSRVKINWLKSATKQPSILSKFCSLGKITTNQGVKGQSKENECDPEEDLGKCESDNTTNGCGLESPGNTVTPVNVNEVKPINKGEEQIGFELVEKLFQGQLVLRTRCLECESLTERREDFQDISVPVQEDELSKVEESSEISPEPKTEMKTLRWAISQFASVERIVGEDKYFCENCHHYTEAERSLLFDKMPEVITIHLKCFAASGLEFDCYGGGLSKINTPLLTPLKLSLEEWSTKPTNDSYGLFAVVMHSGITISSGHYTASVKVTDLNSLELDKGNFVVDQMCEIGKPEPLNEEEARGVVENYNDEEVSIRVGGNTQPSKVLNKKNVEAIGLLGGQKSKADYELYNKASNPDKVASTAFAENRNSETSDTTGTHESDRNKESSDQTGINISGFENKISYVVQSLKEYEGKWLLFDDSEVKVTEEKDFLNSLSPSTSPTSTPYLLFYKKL
Summary of the method: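 Deubiquitinase activity followed as kinetic rhodamine fluorescence release from 150 nM Ub-Rho. 1 nM USP1/UAF1 with compound, after 15 min room-temperature preincubation, in HEPES pH 7.8 buffer containing TCEP, EDTA, BSA and Tween-20.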

[6] = qHTS for Inhibitors of ATXN expression: Validation of Cytotoxic Assay (AID 588349); also: potency is read from the fitted curve at half-maximal effect
Summary of the method: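 Cytotoxicity counter-screen: HEK293 cells exposed to compound titrations, 72 hr, 37 degrees C. Read-out is intracellular ATP (CellTiter Glo luminescence) as a viability measure.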

[7] = qHTS for Inhibitors of ATXN expression: Validation (AID 588378); also: nearly all actives have a fitted effect of over 75% in size; also: potency is read from the fitted curve at half-maximal effect
Summary of the method: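 Luciferase luminescence (Bright-Glo) from an ATXN2-FFLuc HEK293 line after 24 h compound exposure at 37 °C, preceded by a CellTiter-Fluor fluorescence viability read. Serial dilutions of a reference ATXN2 inhibitor and a luciferase inhibitor served as controls.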

[8] = target: DNA dC->dU-editing enzyme APOBEC-3G (Homo sapiens) (UniProt Q9HC16); experiment: qHTS for inhibitors of Vif-A3G interactions: Validation (AID 588379)
Chain of DNA dC->dU-editing enzyme APOBEC-3G (Homo sapiens) (Q9HC16 whole entry, looked up): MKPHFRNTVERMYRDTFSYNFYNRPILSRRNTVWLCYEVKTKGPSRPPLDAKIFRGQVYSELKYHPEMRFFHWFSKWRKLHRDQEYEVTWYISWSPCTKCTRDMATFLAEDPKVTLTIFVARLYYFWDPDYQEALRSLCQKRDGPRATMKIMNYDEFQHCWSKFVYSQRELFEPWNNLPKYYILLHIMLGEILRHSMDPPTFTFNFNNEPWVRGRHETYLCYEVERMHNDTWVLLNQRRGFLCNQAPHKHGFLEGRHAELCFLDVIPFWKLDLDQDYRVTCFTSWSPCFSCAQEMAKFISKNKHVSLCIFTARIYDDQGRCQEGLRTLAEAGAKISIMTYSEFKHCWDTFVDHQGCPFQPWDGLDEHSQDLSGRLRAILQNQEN
Summary of the method: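 Yellow fluorescence (Ex 488, Em 500-530) of Vif-coexpressing HeLa A3G-eYFP cells, scanned by Acumen cytometer, reports blocked A3G degradation. Cells plated at 700/well overnight at 37 deg C before compound addition, then a further overnight compound incubation at 37 deg C.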

[9] = target: Estrogen receptor (Homo sapiens) (UniProt P03372); experiment: qHTS assay for small molecule antagonists of estrogen receptor alpha signaling (AID 588513; active = well fitted curve in the direction sought with a large enough effect in the signal ratio, with a control signal flat, not every such curve was filed as active; the % refers to the signal ratio)
Chain of Estrogen receptor (Homo sapiens) (P03372 whole entry, looked up): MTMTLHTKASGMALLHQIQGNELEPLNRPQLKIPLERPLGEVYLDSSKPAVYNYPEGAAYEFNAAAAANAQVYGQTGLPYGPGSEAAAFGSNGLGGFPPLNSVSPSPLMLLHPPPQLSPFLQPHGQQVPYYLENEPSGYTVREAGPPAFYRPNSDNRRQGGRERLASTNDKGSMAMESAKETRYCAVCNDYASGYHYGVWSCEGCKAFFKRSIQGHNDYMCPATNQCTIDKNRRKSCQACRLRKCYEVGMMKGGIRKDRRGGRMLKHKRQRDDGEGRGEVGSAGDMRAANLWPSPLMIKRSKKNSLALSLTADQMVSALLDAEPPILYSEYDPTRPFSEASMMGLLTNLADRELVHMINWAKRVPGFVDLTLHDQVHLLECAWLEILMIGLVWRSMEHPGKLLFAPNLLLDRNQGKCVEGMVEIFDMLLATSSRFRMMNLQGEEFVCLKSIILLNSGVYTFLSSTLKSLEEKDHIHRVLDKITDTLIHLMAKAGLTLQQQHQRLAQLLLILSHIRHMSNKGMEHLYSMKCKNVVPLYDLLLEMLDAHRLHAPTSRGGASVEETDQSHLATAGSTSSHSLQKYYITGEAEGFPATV
Summary of the method: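 Antagonist mode: inhibition of 0.5 nM 17-beta-estradiol-driven beta-lactamase reporter in HEK 293 ER-alpha-UAS-bla cells, 18 h at 37C, CCF4 readout after 2 h at RT. Normalised to estradiol and DMSO; titration fitted to Hill.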

[10] = target: Estrogen receptor (Homo sapiens) (UniProt P03372); experiment: qHTS assay for small molecule agonists of estrogen receptor alpha signaling (AID 588514; calls by dose curve; also: nearly all actives have a fitted effect of over 70% in size)
Summary of the method: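 Read-out: CCF4 fluorescence from a beta-lactamase reporter in ER-alpha-UAS-bla HEK 293 cells after 18 hrs of compound exposure at 37 C. Normalized to 20 nM 17-beta-estradiol (100%) and DMSO (0%).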

Measured: Potency

CN1CCC(c2c[nH]c3ccc(O)cc23)CC1
not listed: [9] | [10]
inactive: all other assays above

CCCn1c(C)c(C(=O)c2ccc3ccccc3c2)c2ccccc21
inactive: [1] | [2] | [3] | [4] | [7]

CCCN(CCC)[C@@H]1CCc2cccc(O)c2C1
not listed: [9] | [10]
inactive: all other assays above

CC(Cc1ccc(OCC(=O)O)cc1)NCC(O)c1cccc(Cl)c1 (centres undefined)
inactive: [1] | [2] | [3] | [4] | [5] | [7]

Oc1ccc2c3c1O[C@H]1c4[nH]c5ccccc5c4C[C@@]4(O)C(C2)N(CC2CC2)CCC314 (some centres undefined)
active: [7] 17.8 µM
inactive: [1] | [2] | [3] | [4]

NNC(N)=O
not listed: [8]
inactive: all other assays above

CN1CC[C@@]2(C)c3cc(OC(=O)Nc4ccccc4)ccc3N(C)[C@@H]12
inactive: [1] | [2] | [3] | [4] | [7]

c1ccc2c(c1)[I+]c1ccccc1-2
inactive: [1] | [2] | [3] | [4] | [5] | [8]

C=CCN1CCC23c4c5ccc(O)c4O[C@H]2C(=O)CC[C@@]3(O)C1C5 (some centres undefined)
not listed: [8] | [9] | [10]
inactive: all other assays above

COc1ccc2[nH]cc(CCN)c2c1
not listed: [8] | [9] | [10]
inactive: all other assays above

Cc1[nH]c2ccc(O)cc2c1CCN
not listed: [9] | [10]
inactive: all other assays above

NC(Cc1cc(O)c(O)cc1O)C(=O)O (centres undefined)
inactive: [3] | [4] | [7]
active: [1] 1.69 µM | [2] 0.338 µM | [5] 14.1 µM

OCc1cnc[nH]1
not listed: [8] | [9] | [10]
inactive: all other assays above

C[N+]1(C)C2CCC1CC(OC(=O)c1c[nH]c3ccccc13)C2 (centres undefined)
not listed: [8] | [9] | [10]
inactive: all other assays above

Cc1cc([C@@H]2CCCN2C)on1
not listed: [8] | [9] | [10]
inactive: all other assays above

C[N+](C)(C)CC#CCN1CCCC1=O
not listed: [9] | [10]
inactive: all other assays above

NCCc1c[nH]c2ccc(C(N)=O)cc12
not listed: [9] | [10]
inactive: all other assays above

CC(C)(C)c1cc(C=C(C#N)C#N)cc(C(C)(C)C)c1O
active: [7] 0.631 µM
inactive: [1] | [2] | [3] | [4]

C=CCN1CCc2cccc3c2[C@H]1Cc1ccc(O)c(O)c1-3
inactive: [1] | [2] | [4] | [5]

CNc1ccc2oc(C[C@H]3O[C@@]4(CC[C@H]3C)O[C@H]([C@H](C)C(=O)c3ccc[nH]3)[C@H](C)C[C@H]4C)nc2c1C(=O)O
active: [7] 3.16 µM
inactive: [1] | [2] | [3] | [5]

C[C@@H]1O[C@H](C[N+](C)(C)C)CS1
not listed: [8] | [9] | [10]
inactive: all other assays above

CN(C(=O)Cc1ccc(Cl)c(Cl)c1)C(CN1CCCC1)c1cccc(OCC(=O)O)c1 (centres undefined)
not listed: [8] | [9] | [10]
inactive: all other assays above

Ic1ccccc1CNC1C2CCN(CC2)C1C(c1ccccc1)c1ccccc1 (centres undefined)
active: [6] 25.1 µM | [7] 12.6 µM
inactive: [1] | [2] | [3] | [4] | [5]

CCCN(CCC)CCc1ccc(O)c(O)c1
not listed: [8] | [9] | [10]
inactive: all other assays above

COc1ccc(OC)c(C(O)C(C)N)c1 (centres undefined)
not listed: [8] | [9] | [10]
inactive: all other assays above

CCOC(=O)c1ncn2c1[C@@H]1CCCN1C(=O)c1cc(OC)ccc1-2
not listed: [8] | [9] | [10]
inactive: all other assays above

O=[N+]([O-])/C=C/c1ccc2c(c1)OCO2
inactive: [1] | [2] | [3] | [4] | [5]
active: [7] 10 µM

CC(C)[C@@]1(NC(=O)[C@@H]2C[C@@H]3c4cccc5[nH]cc(c45)C[C@H]3N(C)C2)O[C@@]2(O)[C@@H]3CCCN3C(=O)[C@H](Cc3ccccc3)N2C1=O
not listed: [7] | [9] | [10]
inactive: all other assays above

NC(=O)COc1c(F)cc(SCCNS(=O)(=O)c2ccccc2)cc1F
inactive: [1] | [2] | [3] | [4] | [5] | [7]

CC(=O)OCC1=C(C(=O)O)N2C(=O)[C@@H](NC(=O)CCC[C@@H](N)C(=O)O)[C@H]2SC1
not listed: [8] | [9] | [10]
inactive: all other assays above
